# Where “and” joins values, the source holds several entries; their conditions need not be identical. Identical values can stand only once. Inconclusive results are not listed. The source holds several records for some structures; these can differ, active in one and inactive in another. Calls of active or inactive are those of the source. How the source made its calls: active means hit-call score of the fitted dose curve at least 0.9, where 1 is the maximum; inconclusive means response in the unintended direction; inactive means score below 0.9.
# Tests used:
# [1] = test system: rabbit Platelet Activating Factor Receptor (PAF), gene 100354046; assay: NVS_GPCR_rabPAF: NovaScreen (NVS) G Protein-Coupled Receptor Assay for rabbit Platelet Activating Factor Receptor (PAF) (AID 2283287)
# Procedure, shortened: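 Rabbit platelet membrane preparation; radioligand displacement read by filter-based scintillation counting 1 h after dosing, loss of signal versus DMSO. Primary screen in duplicate at 25 uM, actives followed up in concentration series.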
# [2] = biological target: human Opioid Receptor Delta 1 (Opiate D1), OPRD1 (gene 4985) (UniProt P41143); assay: NVS_GPCR_hOpiate_D1: NovaScreen (NVS) G Protein-Coupled Receptor Assay for human Opioid Receptor Delta 1 (Opiate D1) (AID 2283280)
# Sequence of human Opioid Receptor Delta 1 (Opiate D1), OPRD1 (gene 4985) (P41143 whole entry, looked up): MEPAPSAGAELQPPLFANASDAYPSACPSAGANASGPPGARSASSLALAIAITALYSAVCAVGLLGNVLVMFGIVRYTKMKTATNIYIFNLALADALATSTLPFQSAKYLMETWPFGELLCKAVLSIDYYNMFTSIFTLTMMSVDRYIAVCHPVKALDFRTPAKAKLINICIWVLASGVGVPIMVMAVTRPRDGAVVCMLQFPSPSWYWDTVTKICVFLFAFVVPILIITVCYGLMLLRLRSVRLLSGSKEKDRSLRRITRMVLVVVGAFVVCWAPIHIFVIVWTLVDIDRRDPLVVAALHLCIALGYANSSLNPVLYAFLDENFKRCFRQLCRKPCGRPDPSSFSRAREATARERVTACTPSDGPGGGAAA
# Procedure, shortened: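 Membrane preparations from CHO cells bearing the human receptor were incubated 1 h with test chemical, and bound radioligand was counted after filtration. Actives from 25 uM duplicate screening were retested in concentration-response.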
# [3] = biological target: mouse Cholecystokinin, CCK1 Receptor (CCKA), Cckar (gene 12425) (UniProt O08786); assay: NVS_GPCR_mCCKAPeripheral: NovaScreen (NVS) G Protein-Coupled Receptor Assay for mouse Cholecystokinin, CCK1 Receptor (CCKA) (AID 2283285)
# Sequence of mouse Cholecystokinin, CCK1 Receptor (CCKA), Cckar (gene 12425) (O08786 whole entry, looked up): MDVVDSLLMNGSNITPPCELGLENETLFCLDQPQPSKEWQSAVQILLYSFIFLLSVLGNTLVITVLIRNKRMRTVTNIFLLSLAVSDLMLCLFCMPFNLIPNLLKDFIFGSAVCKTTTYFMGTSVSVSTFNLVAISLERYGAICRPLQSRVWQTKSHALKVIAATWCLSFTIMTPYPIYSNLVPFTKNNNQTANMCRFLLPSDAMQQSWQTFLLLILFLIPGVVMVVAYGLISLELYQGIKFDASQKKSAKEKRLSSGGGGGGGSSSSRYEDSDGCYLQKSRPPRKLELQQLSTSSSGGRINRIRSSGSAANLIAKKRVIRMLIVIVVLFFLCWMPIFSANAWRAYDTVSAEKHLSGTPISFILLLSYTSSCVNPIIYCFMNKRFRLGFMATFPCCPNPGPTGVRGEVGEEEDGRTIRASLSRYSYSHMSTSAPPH
# Protocol: NVS_GPCR_mCCKAPeripheral is a biochemical, single-readout assay that uses extracted gene-proteins from Mouse pancreatic membranes in a tissue-based cell-free assay. Measurements were taken 2 hours after chemical dosing in a 96-well plate.NVS_GPCR_mCCKAPeripheral is one of one assay component(s) measured or calculated from the NVS_GPCR_mCCKAPeripheral assay. It is designed to make measurements of radioligand binding, a form of binding reporter, as detected with scintillation counting signals by Filter-based radiodetection technology.Data from the assay component NVS_GPCR_mCCKAPeripheral was analyzed into 1 assay endpoint. This assay endpoint, NVS_GPCR_mCCKAPeripheral, was analyzed in the positive analysis fitting direction relative to DMSO as the negative control and baseline of activity. Using a type of binding reporter, loss-of-signal activity can be used to understand changes in the binding as they relate to the gene Cckar. Furthermore, this assay endpoint can be referred to as a primary readout, because the performed assay has only produced 1 assay endpoint. To generalize the intended target to other relatable targets, this assay endpoint is annotated to the gpcr intended target family, where the subfamily is rhodopsin-like receptor.
# Binding assays used specific radioligands (tritiated, iodinated) with non-radioactive competitive displacement ligands in agonist or antagonist protocols (as indicated) and various reference compounds and inhibitors to titrate specific binding to receptors and transporters. Most enzyme assays (CYPs, kinases, phosphatases, proteases, HDACs) used recombinant protein and specific substrates (fluorescence mostly, some colorimetric and radioactive) and inhibitors, followed by a biochemical separation of substrate and product. All assays for the biochemical HTS were initially run in duplicate at a single concentration (10 uM for CYP450 assays and 25 uM for all others). Assay-chemical combinations meeting a pre-defined threshold (e.g., 30% inhibition and other criteria defined below) were then run in singleton concentration-response format with maximum concentration of 20 uM for CYPs and 50 uM for all others. Each assay was run with positive and negative controls, and concurrent controls on every plate. The follow-up (secondary) screen tested active chemical-pairs in concentration series, as well as a few additional assays not tested in the primary screen, some selected negative inactives, and several cases re-run in the concentration series for confirmatory purposes.
# [4] = biological target: human Purinergic Receptor P2Y, P2RY1 (gene 5028) (UniProt P47900); assay: NVS_GPCR_hPY2: NovaScreen (NVS) G Protein-Coupled Receptor Assay for human Purinergic Receptor P2Y (AID 2283281)
# Sequence of human Purinergic Receptor P2Y, P2RY1 (gene 5028) (P47900 whole entry, looked up): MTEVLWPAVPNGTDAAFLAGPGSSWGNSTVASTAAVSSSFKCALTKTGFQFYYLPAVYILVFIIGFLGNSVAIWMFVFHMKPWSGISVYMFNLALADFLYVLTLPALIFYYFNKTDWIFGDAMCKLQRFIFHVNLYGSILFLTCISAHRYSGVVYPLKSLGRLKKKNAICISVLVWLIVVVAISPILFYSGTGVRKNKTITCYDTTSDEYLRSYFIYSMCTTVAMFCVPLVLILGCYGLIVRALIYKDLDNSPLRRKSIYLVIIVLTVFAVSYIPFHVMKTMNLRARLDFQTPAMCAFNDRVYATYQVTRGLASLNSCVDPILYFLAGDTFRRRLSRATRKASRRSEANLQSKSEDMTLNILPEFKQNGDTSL
# Protocol: NVS_GPCR_hPY2 is a biochemical, single-readout assay that uses extracted gene-proteins from U937 in a cell-free assay. Measurements were taken 1 hour after chemical dosing in a 48-well plate.NVS_GPCR_hPY2 is one of one assay component(s) measured or calculated from the NVS_GPCR_hPY2 assay. It is designed to make measurements of radioligand binding, a form of binding reporter, as detected with scintillation counting signals by Filter-based radiodetection technology.Data from the assay component NVS_GPCR_hPY2 was analyzed into 1 assay endpoint. This assay endpoint, NVS_GPCR_hPY2, was analyzed in the positive analysis fitting direction relative to DMSO as the negative control and baseline of activity. […] Furthermore, this assay endpoint can be referred to as a primary readout, because the performed assay has only produced 1 assay endpoint. […]
# Binding assays used specific radioligands (tritiated, iodinated) with non-radioactive competitive displacement ligands in agonist or antagonist protocols (as indicated) and various reference compounds and inhibitors to titrate specific binding to receptors and transporters. Most enzyme assays (CYPs, kinases, phosphatases, proteases, HDACs) used recombinant protein and specific substrates (fluorescence mostly, some colorimetric and radioactive) and inhibitors, followed by a biochemical separation of substrate and product. […]
# [5] = biological target: human Thromboxane A2 Receptor (TXA2), TBXA2R (gene 6915) (UniProt P21731); assay: NVS_GPCR_hTXA2: NovaScreen (NVS) G Protein-Coupled Receptor Assay for human Thromboxane A2 Receptor (TXA2) (AID 2283282);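 further: actives reduce bound radioligand signal relative to DMSO baseline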
# Sequence of human Thromboxane A2 Receptor (TXA2), TBXA2R (gene 6915) (P21731 whole entry, looked up): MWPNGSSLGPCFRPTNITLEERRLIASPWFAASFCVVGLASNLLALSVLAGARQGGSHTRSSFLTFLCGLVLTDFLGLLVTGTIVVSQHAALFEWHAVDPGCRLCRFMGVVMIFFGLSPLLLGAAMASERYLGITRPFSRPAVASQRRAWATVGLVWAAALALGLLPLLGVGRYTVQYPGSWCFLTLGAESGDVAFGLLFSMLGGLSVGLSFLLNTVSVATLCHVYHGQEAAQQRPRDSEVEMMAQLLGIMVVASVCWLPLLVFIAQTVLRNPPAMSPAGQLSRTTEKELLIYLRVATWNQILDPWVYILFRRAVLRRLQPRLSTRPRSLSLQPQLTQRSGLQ
# Procedure, shortened: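 Cell-free radioligand binding on membrane protein from human platelets; radioligand displacement read by filter-based scintillation counting after 1 h. Primary screen in duplicate at 25 uM, actives then run in concentration series; loss of signal versus DMSO.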
# [6] = biological target: rat Adrenergic, Alpha 1, Non-selective Receptor (Adra1), Adra1a (gene 29412) (UniProt P43140); assay: NVS_GPCR_rAdra1_NonSelective: NovaScreen (NVS) G Protein-Coupled Receptor Assay for rat Adrenergic, Alpha 1, Non-selective Receptor (Adra1) (AID 2283289)
# Sequence of rat Adrenergic, Alpha 1, Non-selective Receptor (Adra1), Adra1a (gene 29412) (P43140 whole entry, looked up): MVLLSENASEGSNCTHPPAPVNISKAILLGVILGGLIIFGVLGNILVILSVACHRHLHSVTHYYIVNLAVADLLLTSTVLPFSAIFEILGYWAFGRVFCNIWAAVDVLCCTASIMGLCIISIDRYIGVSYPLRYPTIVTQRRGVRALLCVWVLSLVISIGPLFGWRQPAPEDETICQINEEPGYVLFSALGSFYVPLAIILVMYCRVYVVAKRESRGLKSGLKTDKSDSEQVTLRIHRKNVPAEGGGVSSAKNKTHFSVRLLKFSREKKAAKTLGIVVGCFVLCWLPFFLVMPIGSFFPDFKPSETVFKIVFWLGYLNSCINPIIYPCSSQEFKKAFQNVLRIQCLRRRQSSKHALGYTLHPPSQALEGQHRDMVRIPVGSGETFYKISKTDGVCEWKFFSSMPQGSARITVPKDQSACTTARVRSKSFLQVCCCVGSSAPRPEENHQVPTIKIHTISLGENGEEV
# Procedure, shortened: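 Chemicals first screened in duplicate at 25 uM, then actives tested in concentration series up to 50 uM. Binding measured as displacement of radioligand from rat forebrain membrane receptors, 1 h, filtration with scintillation readout; DMSO baseline.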
# [7] = biological target: human Orphanin, Opioid Related Nociceptin Receptor 1 (ORL1), OPRL1 (gene 4987) (UniProt P41146); assay: NVS_GPCR_hORL1: NovaScreen (NVS) G Protein-Coupled Receptor Assay for human Orphanin, Opioid Related Nociceptin Receptor 1 (ORL1) (AID 2283283)
# Sequence of human Orphanin, Opioid Related Nociceptin Receptor 1 (ORL1), OPRL1 (gene 4987) (P41146 whole entry, looked up): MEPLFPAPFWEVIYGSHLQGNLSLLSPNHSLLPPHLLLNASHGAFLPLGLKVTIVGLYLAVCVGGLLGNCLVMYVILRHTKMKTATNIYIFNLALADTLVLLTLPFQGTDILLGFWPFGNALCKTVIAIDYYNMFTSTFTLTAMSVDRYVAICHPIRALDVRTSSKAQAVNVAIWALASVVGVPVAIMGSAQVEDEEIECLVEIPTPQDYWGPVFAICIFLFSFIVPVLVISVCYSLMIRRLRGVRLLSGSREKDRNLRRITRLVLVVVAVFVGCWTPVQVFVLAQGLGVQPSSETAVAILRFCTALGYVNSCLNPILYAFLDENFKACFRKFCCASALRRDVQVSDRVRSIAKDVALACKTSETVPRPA
# Procedure, shortened: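 Cell-free binding using HEK293-derived receptor protein: radioligand displacement measured by filter scintillation 1 hour after dosing. Primary testing at 25 uM in duplicate, followed by singleton concentration series up to 50 uM; DMSO served as negative control.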
# [8] = biological target: human Vasopressin 1A Receptor (V1A), AVPR1A (gene 552) (UniProt P37288); assay: NVS_GPCR_hV1A: NovaScreen (NVS) G Protein-Coupled Receptor Assay for human Vasopressin 1A Receptor (V1A) (AID 2283284)
# Sequence of human Vasopressin 1A Receptor (V1A), AVPR1A (gene 552) (P37288 whole entry, looked up): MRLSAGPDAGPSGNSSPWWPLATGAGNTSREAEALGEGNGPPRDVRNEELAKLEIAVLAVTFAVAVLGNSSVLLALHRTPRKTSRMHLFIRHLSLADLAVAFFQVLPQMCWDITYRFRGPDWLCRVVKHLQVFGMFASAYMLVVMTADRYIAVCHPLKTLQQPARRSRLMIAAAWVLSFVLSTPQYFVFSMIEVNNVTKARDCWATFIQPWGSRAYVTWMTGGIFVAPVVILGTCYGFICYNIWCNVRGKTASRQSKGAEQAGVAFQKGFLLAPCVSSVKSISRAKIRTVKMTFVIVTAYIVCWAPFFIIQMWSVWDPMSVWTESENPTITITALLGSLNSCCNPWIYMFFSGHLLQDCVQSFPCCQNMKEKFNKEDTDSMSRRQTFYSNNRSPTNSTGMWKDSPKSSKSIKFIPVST
# Procedure, shortened: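 Single-concentration duplicate screen at 25 uM, with concentration-response follow-up (top 50 uM) for actives. The assay measured displacement of a radioligand from human platelet-derived receptor after 1.5 h, detected by filtration and scintillation counting.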
# [9] = test system: 5-hydroxytryptamine receptor 2C (pig); assay: NVS_GPCR_p5HT2C: NovaScreen (NVS) G Protein-Coupled Receptor Assay for pig Serotonin, 5-Hydroxytryptamine Receptor 2C (5HT2C) (AID 2283288)
# Procedure, shortened: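 Radioligand displacement on membranes from pig choroid plexus, detected by filter scintillation counting after 1 h. Tested first at a single 25 uM in duplicate, then in concentration-response for actives; DMSO served as baseline.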
# [10] = biological target: rat Serotonin, 5-Hydroxytryptamine Receptor 1 (5HT1), Non-Selective Binding, Htr1a (gene 24473) (UniProt P19327); assay: NVS_GPCR_r5HT1_NonSelective: NovaScreen (NVS) G Protein-Coupled Receptor Assay for rat Serotonin, 5-Hydroxytryptamine Receptor 1 (5HT1), Non-Selective Binding (AID 2283286)
# Sequence of rat Serotonin, 5-Hydroxytryptamine Receptor 1 (5HT1), Non-Selective Binding, Htr1a (gene 24473) (P19327 whole entry, looked up): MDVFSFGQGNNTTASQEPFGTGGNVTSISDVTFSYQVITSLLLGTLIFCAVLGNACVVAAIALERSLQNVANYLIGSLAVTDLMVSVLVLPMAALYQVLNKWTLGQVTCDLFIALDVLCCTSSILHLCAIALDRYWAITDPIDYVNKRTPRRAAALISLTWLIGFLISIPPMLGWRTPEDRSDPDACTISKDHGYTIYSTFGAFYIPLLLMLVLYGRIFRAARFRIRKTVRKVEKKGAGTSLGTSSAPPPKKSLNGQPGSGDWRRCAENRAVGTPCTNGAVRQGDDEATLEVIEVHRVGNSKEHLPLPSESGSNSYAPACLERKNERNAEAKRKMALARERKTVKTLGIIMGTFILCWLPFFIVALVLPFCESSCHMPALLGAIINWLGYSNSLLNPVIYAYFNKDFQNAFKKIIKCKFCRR
# Protocol: NVS_GPCR_r5HT1_NonSelective is a biochemical, single-readout assay that uses extracted gene-proteins from Rat cortical membranes in a tissue-based cell-free assay. Measurements were taken 1 hour after chemical dosing in a 48-well plate.NVS_GPCR_r5HT1_NonSelective is one of one assay component(s) measured or calculated from the NVS_GPCR_r5HT1_NonSelective assay. It is designed to make measurements of radioligand binding, a form of binding reporter, as detected with scintillation counting signals by Filter-based radiodetection technology.Data from the assay component NVS_GPCR_r5HT1_NonSelective was analyzed into 1 assay endpoint. This assay endpoint, NVS_GPCR_r5HT1_NonSelective, was analyzed in the positive analysis fitting direction relative to DMSO as the negative control and baseline of activity. Using a type of binding reporter, loss-of-signal activity can be used to understand changes in the binding as they relate to the gene Htr1a. Furthermore, this assay endpoint can be referred to as a primary readout, because the performed assay has only produced 1 assay endpoint. To generalize the intended target to other relatable targets, this assay endpoint is annotated to the gpcr intended target family, where the subfamily is rhodopsin-like receptor. […]
structure (smiles),measurement,setting,value
CCOCN(C(=O)CCl)c1c(C)cccc1CC,AC50,[1],15.2 µM (active)
Oc1cc(Cl)ccc1Oc1ccc(Cl)cc1Cl,AC50,[2],10.7 µM (active) and 25.5 µM (active) and 9.39 µM (active)
same,outcome,[2],inactive
same,AC50,[3],25.5 µM (active) and 38.4 µM (active)
same,outcome,[3],inactive
CC(C)(C)C(O)C(Oc1ccc(Cl)cc1)n1cncn1 (stereo not given),outcome,[4],inactive
O=C(O)CCCOc1ccc(Cl)cc1Cl,AC50,[1],15.8 µM (active)
CCCN(CCOc1c(Cl)cc(Cl)cc1Cl)C(=O)n1ccnc1,outcome,[2],inactive
same,AC50,[3],10.5 µM (active)
[2H]C1([2H])[n+]2ccccc2-c2cccc[n+]2C1([2H])[2H],outcome,[1],inactive
CCOc1nc(NC)nc(NC(=O)NS(=O)(=O)c2ccccc2C(=O)OC)n1,outcome,[1],inactive
O=C(Nc1ccccc1)Nc1cnns1,outcome,[1],inactive
O=C(O)C(F)(F)C(F)(F)C(F)(F)C(F)(F)C(F)(F)C(F)(F)C(F)(F)F,outcome,[2],inactive
same,AC50,[5],9.44 µM (active)
same,outcome,[5],inactive
COP(=O)(OC)OC=C(Cl)Cl,outcome,[1],inactive
Cc1cc(C)nc(NC(=O)NS(=O)(=O)c2ccccc2C(=O)OC2COC2)n1,outcome,[2],inactive
same,outcome,[1],inactive
CC(C)OC(=O)Nc1cccc(Cl)c1,AC50,[3],15.7 µM (active)
same,outcome,[6],inactive
Oc1ccc(Cl)cc1Cc1ccccc1,AC50,[2],25.2 µM (active) and 13.3 µM (active)
same,AC50,[5],7.86 µM (active) and 5.43 µM (active)
same,outcome,[5],inactive
same,AC50,[7],25.2 µM (active) and 47 µM (active)
same,outcome,[8],inactive
same,AC50,[3],25.2 µM (active) [middle of 5 runs]
same,AC50,[9],12.6 µM (active) [middle of 4 runs]
CCS(=O)(=O)c1cccnc1S(=O)(=O)NC(=O)Nc1nc(OC)cc(OC)n1,outcome,[1],inactive
COP(=S)(OC)Oc1ccc([N+](=O)[O-])cc1,outcome,[10],inactive
ClC1C(Cl)C(Cl)C(Cl)C(Cl)C1Cl (stereo not given),outcome,[6],inactive
O=S(=O)(O)C(F)(F)C(F)(F)C(F)(F)C(F)(F)C(F)(F)C(F)(F)C(F)(F)C(F)(F)F,outcome,[2],inactive
same,AC50,[4],15.8 µM (active)
same,AC50,[5],15.8 µM (active) [middle of 4 runs]
same,outcome,[5],inactive
same,outcome,[1],inactive
